This note sets out measurements from PubChem BioAssay (NCI).

The panel holds about 83,000 compounds, 20% with a hit somewhere; the sample as a whole holds those more often.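 Cells were grown in 96-well plates and exposed to the test compound at a single concentration for 48 hours; results are reported as percent growth, with values below 10 considered active.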 A number with no mark means an inactive call. Active and inactive are the calls of the source.

Holding throughout (assay): NCI-60 one-dose screen, 48 h (100 = growth as untreated, 0 = no growth, -100 = all killed)
For assay [1], the system named is SK-MEL-2 melanoma. As to conditions: 10 µM unless noted.
Assay [2] concerns EKVX NSCLC. Particulars: 10 µM unless noted.
Assay [3] deals with SN12C renal. Particulars: 10 µM unless noted.
Assay [4] relates to UO-31 renal. As to conditions: 10 µM unless noted.
Assay [5] relates to ACHN renal. As to conditions: 10 µM unless noted.
The subject of assay [6] is CAKI-1 renal. Particulars: 10 µM.
In assay [7] the test system is A498 renal. As to conditions: 10 µM unless noted.
The subject of assay [8] is CCRF-CEM leukemia. As to conditions: 10 µM unless noted.
Assay [9] concerns MOLT-4 leukemia. As to conditions: 10 µM unless noted.
For assay [10], the system named is SR leukemia. As to conditions: 10 µM unless noted.
Assay [11] relates to RPMI-8226 leukemia. Particulars: 10 µM unless noted.
Assay [12] concerns OVCAR-8 ovarian. As to conditions: 10 µM unless noted.
The test system of assay [13] is OVCAR-5 ovarian. As to conditions: 10 µM unless noted.
Assay [14] has as its system OVCAR-4 ovarian. Particulars: 10 µM unless noted.
Assay [15] deals with SK-OV-3 ovarian. Particulars: 10 µM unless noted.
Assay [16] concerns IGROV1 ovarian. Particulars: 10 µM unless noted.
The test system of assay [17] is OVCAR-3 ovarian. Particulars: 10 µM unless noted.
For assay [18], the system named is HS 578T breast. Particulars: 10 µM unless noted.
In assay [19] the test system is NCI/ADR-RES ovarian. Particulars: 10 µM unless noted.
The subject of assay [20] is TK-10 renal. As to conditions: 10 µM unless noted.

On to `CN(C)c1ccc(/C=c2\s/c(=C\C(=O)C(C)(C)C)[nH]c2=O)cc1`, for which the growth in assay [1] was 102%; in assay [2] it was 93.9%; in assay [3] it was 99%; in assay [4], 92.5%; in [5] it was 100%; in [6] it was 97.8%. Also, the growth in assay [7] is 105%; in [8], 101%; in [9], 133%; in [10], 92.1%; in [11] it was 104%; in assay [12] it was 102%. For the same compound, the growth is 99.7% in assay [13]; 85.3% in [14]; 100% in [15]; 88.5% in assay [16]; 102% in [17]; 103% in [18]. Further, in assay [19], the growth was 103%.
Take `COc1ccc(/C=C/C(=O)c2ccc(NC(=O)CSc3nnc(-c4cc(OC)c(OC)c(OC)c4)o3)cc2)cc1`: the growth in [1] was 37.7%; in assay [2], -2.83% (active); in assay [3], -43.5% (active); in [4], -85.3% (active); in assay [20] it was 78.8%; in [9] it was -25.9% (active). Besides, the growth is -60.5% (active) in assay [10]; -43.7% (active) in [11]; -14.3% (active) in [12]; 7.48% (active) in [13]; -49.9% (active) in assay [14]; 85.2% in [15]. The growth in assay [16] is -39.2% (active); in [17], -93.8% (active); in assay [18] it was 45.3%; in assay [19], 3.13% (active).
As for `C#CC(=O)/C=C/CCCCCCC#CC(=O)CCC(=O)C#CCCCCCC/C=C/C(=O)C#C`, the growth is 82.1% in assay [1]; 25.4% in assay [2]; -24.5% (active) in [3]; -90.7% (active) in assay [4]; 32.5% in [20]; -45.5% (active) in [8]. Besides, the growth is -32.2% (active) in assay [9]; -34.8% (active) in assay [10]; -31.6% (active) in assay [11]; 8.53% (active) in [12]; 57.7% in assay [13]; 23.5% in assay [14]. Besides, the growth in assay [15] was 91.8%; in [16] it was -39.5% (active); in assay [17] it was 7.03% (active); in assay [18] it was 47%; in [19], 11%.
For `C#C[C@@]1(O)[C@@H](CO)O[C@@H](n2cc(C(F)(F)F)c3c(N)ncnc32)[C@@H]1O`, the growth in [1] was -52.9% (active); in assay [2] it was 5.12% (active); in assay [3], 9.05% (active); in [4] it was -35.4% (active); in assay [20], 12.5%; in assay [7], -84.3% (active). The growth is -8.68% (active) in assay [9]; -6.19% (active) in [10]; -33.6% (active) in assay [11]; 2.43% (active) in assay [12]; 14.1% in assay [13]; 15.8% in assay [14]. In addition, the growth in assay [15] was -7.5% (active); in assay [16], 2.75% (active); in assay [17] it was -2.07% (active); in assay [18] it was -15.6% (active); in [19] it was 6.08% (active).
Turning to `C=CCOc1ccc(/C(Cl)=N/N=C(\Cl)c2cc(OC)c(OC)c(OC)c2)cc1`, the growth in [1] is 71.8%; in assay [2], 88.7%; in [3], 84.1%; in assay [4] it was 68%; in assay [20] it was 96.4%; in assay [8] it was 34%. The growth in assay [9] is 30.8%; in assay [10], 17%; in assay [11] it was 70.3%; in assay [12], 62.6%; in assay [13] it was 97.5%; in [14], 84.3%. Further, the growth in [15] was 64.7%; in assay [16], 64%; in assay [17], 77.1%; in [18], 75.5%; in assay [19], 77.6%.
On to `CC(C)(C)C(=O)Nc1nc2c(s1)CCc1ccn(S(=O)(=O)c3ccccc3)c1-2`, for which the growth in assay [1] is 81.8%; in assay [2] it was 87.7%; in assay [3] it was 112%; in assay [4] it was 62.7%; in assay [20] it was 82.1%; in assay [8] it was 92.9%. Also, the growth is 70.8% in assay [9]; 83.1% in [10]; 78.6% in assay [11]; 100% in [12]; 97.7% in assay [13]; 95.2% in assay [14]. The growth in assay [15] is 96.1%; in [16], 97.3%; in assay [17] it was 95.3%; in assay [18], 98.6%; in [19] it was 85.7%.
As for `CCc1c(C)c2cc3c(c(C)c2oc1=O)OCC(=O)N3`, the growth in [1] was 77.5%; in assay [2], 35.9%; in [3] it was 72.9%; in [4] it was 37.3%; in [20] it was 15.1%; in assay [8] it was 84.3%. For the same compound, the growth in assay [9] was 80.7%; in assay [10], 4.96% (active); in [11], 90.9%; in assay [12] it was 74.6%; in assay [13] it was 77.9%; in [14] it was 79.5%. The growth in assay [15] was 78.6%; in [16], 51.7%; in assay [17] it was 73.8%; in [18], 59.5%; in [19] it was 75.1%.
`O=C(NCCNc1nccc(-c2c(-c3cccc(O)c3)nc3sccn23)n1)c1ccc(N2CCOCC2)c(C(F)(F)F)c1`: the growth was 66.7% in assay [1]; 74% in assay [2]; 76% in assay [3]; 61.3% in assay [4]; 60.8% in [5]; 66.9% in [6]. For the same compound, the growth was 47.8% in [7]; 56.9% in assay [8]; 57% in assay [9]; 76.1% in assay [10]; 58.8% in [11]; 72.8% in [12]. Besides, the growth in assay [13] is 91.2%; in assay [14] it was 105%; in assay [15], 66.4%; in [16], 54.3%; in assay [17] it was 89.1%.
As to `COc1ccc(-c2ccc(NC(=O)Nc3cccc(C(F)(F)F)c3)c(C)n2)cc1`, the growth in assay [1] was 75.9%; in [2] it was 41.4%; in assay [3] it was 68%; in [4], 55.1%; in assay [20] it was 76.7%; in assay [8], 42.9%. Moreover, the growth in assay [9] was 33.7%; in assay [10], 36.3%; in [11] it was 22.6%; in assay [12], 61.9%; in assay [13], 83%; in assay [14] it was 42.9%. The growth in [15] is 82.1%; in assay [16], 91.3%; in [17], 41.9%; in [18], 88.9%; in assay [19] it was 53.2%.
